The results in this text go back to the supplement of paper PMC7057948, “A genome-wide approach for identification and characterisation of metabolite-inducible systems” (Nature Communications, 2020).

The first assay relates to AcoR/P_H16_RS19445 acetoin biosensor (pEH052). The experiment in a line: relative induction of RFP reporter vs primary effector; higher = stronger activation. To be noted: inducer concentration 5 mM; 6 h; Cupriavidus necator H16; minimal medium + 0.4% gluconate. The method, then:
(§1)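 Orthogonality screen of 21 primary inducers against 21 transcription factor/inducible promoter–mRFP biosensors in C. necator H16 in minimal medium, robotic 96-well format, 5 mM inducer, 30 °C. OD-normalised RFP fluorescence was read 6 h later and expressed as relative induction (%) = 100 × (FL compound − FL uninduced)/(FL primary inducer − FL uninduced); mean of n=4. Cognate pairs (100% by definition) omitted.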
For `NCCC(=O)O` [β-alanine], the “relative induction of RFP reporter” value is -2.32%.

`O=C(O)C(=O)c1ccccc1` [phenylglyoxylate]: the “relative induction of RFP reporter” value was -2.12%.

As to `O=C(O)CS(=O)(=O)O` [sulfonatoacetate], the “relative induction of RFP reporter” value is 0.846%.

`N[C@@H](Cc1ccc(O)cc1)C(=O)O` [L-tyrosine]: the “relative induction of RFP reporter” value is -2.55%.

As to `O=c1[nH]c(=O)c2nc[nH]c2[nH]1` [xanthine], the “relative induction of RFP reporter” value is -1.36%.

`OC1OC[C@H](O)[C@H](O)[C@H]1O` (mixture of isomers) [L-arabinose]: the “relative induction of RFP reporter” value was -0.298%.

Turning to `O=C(O)C(O)C(O)C(=O)O` (centres undefined) [tartrate], the “relative induction of RFP reporter” value was 0.491%.

In the case of `O=C(O)c1ccccc1` [benzoate], the “relative induction of RFP reporter” value came to 4.78%.

On to `O=C(O)c1ccccc1O` [salicylate], for which the “relative induction of RFP reporter” value is -1.02%.

For the compound `C=C(CC(=O)O)C(=O)O` [itaconate], the “relative induction of RFP reporter” value stood at 7.98%.

Consider `O=C(O)C1CCCCC1` [cyclohexane-1-carboxylate], for which the “relative induction of RFP reporter” value came to 2.02%.

As for `O=C(O)c1ccc(O)c(O)c1` [3,4-dihydroxybenzoate], the “relative induction of RFP reporter” value is -0.382%.

For the compound `O=CO` [formate], the “relative induction of RFP reporter” value was -0.63%.

With `N[C@@H](Cc1ccccc1)C(=O)O` [L-phenylalanine], the “relative induction of RFP reporter” value is -1.77%.

Turning to `O=C(O)CCO` [3-hydroxypropanoate], the “relative induction of RFP reporter” value was -1.52%.

Consider `Nc1ccccc1C(=O)C[C@H](N)C(=O)O` [L-kynurenine], for which the “relative induction of RFP reporter” value was -1.84%.

With `C=CC(=O)O` [acrylate], the “relative induction of RFP reporter” value is -1.36%.

The test system of a further assay is AraC/P_araBAD L-arabinose biosensor (pEH176). The description is as above. Particulars: inducer concentration 5 mM; 6 h; Cupriavidus necator H16; minimal medium + 0.4% gluconate. The procedure:
as §1
As for `NCCC(=O)O` [β-alanine], the “relative induction of RFP reporter” value was -0.0067%.

Take `O=C(O)C(=O)c1ccccc1` [phenylglyoxylate]: the “relative induction of RFP reporter” value is -0.003%.

In the case of `O=C(O)CS(=O)(=O)O` [sulfonatoacetate], the “relative induction of RFP reporter” value is 0.0162%.

In the case of `CC(=O)C(C)O` (centres undefined) [acetoin], the “relative induction of RFP reporter” value amounted to 0.00953%.

As to `N[C@@H](Cc1ccc(O)cc1)C(=O)O` [L-tyrosine], the “relative induction of RFP reporter” value turned out to be 0.00497%.

Consider `O=c1[nH]c(=O)c2nc[nH]c2[nH]1` [xanthine], for which the “relative induction of RFP reporter” value turned out to be 0.0252%.

For the compound `O=C(O)C(O)C(O)C(=O)O` (centres undefined) [tartrate], the “relative induction of RFP reporter” value was -0.00769%.

With `O=C(O)c1ccccc1` [benzoate], the “relative induction of RFP reporter” value was -0.00267%.

Regarding `O=C(O)c1ccccc1O` [salicylate], the “relative induction of RFP reporter” value is -0.0255%.

Consider `C=C(CC(=O)O)C(=O)O` [itaconate], for which the “relative induction of RFP reporter” value is -0.0132%.

With `O=C(O)C1CCCCC1` [cyclohexane-1-carboxylate], the “relative induction of RFP reporter” value was -0.0317%.

Consider `O=C(O)c1ccc(O)c(O)c1` [3,4-dihydroxybenzoate], for which the “relative induction of RFP reporter” value was -0.0224%.

Take `O=CO` [formate]: the “relative induction of RFP reporter” value is -0.0317%.

Consider `N[C@@H](Cc1ccccc1)C(=O)O` [L-phenylalanine], for which the “relative induction of RFP reporter” value was -0.0146%.

`O=C(O)CCO` [3-hydroxypropanoate]: the “relative induction of RFP reporter” value is -0.0357%.

Take `Nc1ccccc1C(=O)C[C@H](N)C(=O)O` [L-kynurenine]: the “relative induction of RFP reporter” value is -0.00708%.

Take `C=CC(=O)O` [acrylate]: the “relative induction of RFP reporter” value is -0.0252%.
